Screening results: PubChem, The Scripps Research Institute Molecular Screening Center
Hits are enriched below; roughly 0.84% of the tested compounds scored in any of these assays.
NCOA1 inh: inhibits human SRC1 coactivator. Q15788. HEK293 GAL4-SRC1 luciferase reporter, luminescence. inhibition, % at 3.6 µM. hit rate 0.12% among 360,000. AID 588354;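 active = inhibition above the campaign mean plus 3 SD, with each screening campaign given its own cutoff, cut at about 60% in these data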;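 also: 0% = DMSO treated cells and 100% = gossypol at 36 µM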
Target sequence (Q15788 whole entry, looked up, the tested form may be a part): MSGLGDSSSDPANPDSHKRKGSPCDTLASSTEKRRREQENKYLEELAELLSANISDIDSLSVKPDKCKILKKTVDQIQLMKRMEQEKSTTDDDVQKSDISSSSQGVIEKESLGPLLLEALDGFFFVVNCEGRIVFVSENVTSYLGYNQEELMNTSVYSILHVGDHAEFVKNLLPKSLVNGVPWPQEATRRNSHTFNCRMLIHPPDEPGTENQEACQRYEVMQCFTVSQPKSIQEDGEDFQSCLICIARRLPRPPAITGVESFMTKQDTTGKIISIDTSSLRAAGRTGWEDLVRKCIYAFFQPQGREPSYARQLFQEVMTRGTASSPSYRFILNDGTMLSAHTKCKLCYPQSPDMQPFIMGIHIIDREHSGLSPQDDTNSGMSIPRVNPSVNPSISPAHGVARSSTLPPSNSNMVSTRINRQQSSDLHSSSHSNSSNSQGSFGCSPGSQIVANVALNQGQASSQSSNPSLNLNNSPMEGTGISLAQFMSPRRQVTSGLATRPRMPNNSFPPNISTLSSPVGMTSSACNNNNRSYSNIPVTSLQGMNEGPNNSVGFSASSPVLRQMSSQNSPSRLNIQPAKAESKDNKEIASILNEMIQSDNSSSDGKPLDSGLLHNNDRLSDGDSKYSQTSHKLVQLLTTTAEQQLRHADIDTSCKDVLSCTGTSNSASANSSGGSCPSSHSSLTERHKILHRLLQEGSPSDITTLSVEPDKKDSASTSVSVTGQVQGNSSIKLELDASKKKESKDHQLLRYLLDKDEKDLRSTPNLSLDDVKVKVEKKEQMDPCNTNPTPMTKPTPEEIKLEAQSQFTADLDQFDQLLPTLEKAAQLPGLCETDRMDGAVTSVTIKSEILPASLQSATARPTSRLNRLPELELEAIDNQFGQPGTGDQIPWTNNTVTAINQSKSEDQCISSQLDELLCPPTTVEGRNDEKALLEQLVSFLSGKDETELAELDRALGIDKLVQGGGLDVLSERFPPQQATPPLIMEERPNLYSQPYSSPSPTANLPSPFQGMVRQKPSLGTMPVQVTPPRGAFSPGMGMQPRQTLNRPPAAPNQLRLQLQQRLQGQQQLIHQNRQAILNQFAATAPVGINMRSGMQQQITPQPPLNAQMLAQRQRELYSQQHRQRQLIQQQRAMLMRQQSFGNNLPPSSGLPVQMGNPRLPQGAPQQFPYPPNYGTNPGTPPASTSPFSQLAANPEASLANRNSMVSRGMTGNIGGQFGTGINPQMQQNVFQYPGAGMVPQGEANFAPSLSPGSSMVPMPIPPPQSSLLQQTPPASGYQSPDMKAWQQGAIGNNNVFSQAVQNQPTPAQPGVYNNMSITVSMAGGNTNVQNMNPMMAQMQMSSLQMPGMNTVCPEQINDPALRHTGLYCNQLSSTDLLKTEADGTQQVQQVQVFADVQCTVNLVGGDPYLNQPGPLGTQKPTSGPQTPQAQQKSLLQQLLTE
LRH-1 inv ag: NR5A2 inverse agonism in reporter assay; inhibition, % at 3.6 µM; HEK293T StAR-luciferase reporter, LRH-1 transfected, 24 h; O00482; hit rate 0.13% among 360,000;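 active = inhibition above the mean inhibition of all tested compounds plus 3 SD, cut at about 73% in these data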;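 also: 0% = DMSO wells and 100% = reporter-only cells lacking LRH-1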
NCOA3 inh: human NCOA3 inhibition. HEK293 GAL4-SRC3 luciferase reporter, luminescence. AID 588352. Q9Y6Q9. inhibition, % at 3.6 µM. hit rate 0.17% among 360,000;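 active = inhibition above a per-campaign cutoff, the mean of all compounds plus 3 SD, cut at about 60% in these data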;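 also: 0% = DMSO-treated cells and 100% = gossypol-treated cells at 36 µM; higher means less SRC3-driven luciferase light from the GAL4 reporter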
COUP-TFII inh: inhibitors of human COUP-TFII (NR2F2). P24468. HEK293T NGFI-A luciferase reporter, luminescence. inhibition, % at 8.6 µM. hit rate 0.7% among 370,000. AID 686940;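 active = inhibition above a per-plate cutoff, mean inhibition of test wells between control levels plus 3 SD, cut at about 38% in these data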;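 also: cells cotransfected with COUP-TFII expression vector driving the NGFI-A reporter; 0% = median of COUP-TF2 test wells and 100% = reporter-only cells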
NCOA2 inhibitor: inhibits human steroid receptor coactivator 2; Q15596; HEK293 GAL4-SRC2 luciferase reporter, luminescence; inhibition, % at 9 µM; hit rate 0.17% among 370,000; AID 651957;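 active = inhibition above the mean inhibition of all tested compounds plus 3 SD, set per campaign, cut at about 52% in these data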;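 also: 0% = DMSO treated cells and 100% = cells given Gossypol at 36 µM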
VP16 Luc counter: inhibits VP16 reporter, flagging COUP-TFII antagonist hits; shares compounds with COUP-TFII inh; HEK293 Gal4-VP16 luciferase reporter, luminescence; inhibition, % at 8.5 µM; hit rate 25% among 2,500; AID 687007; in the data active = inhibition above about 13%
NR2F2 inh conf: COUP-TFII (NR2F2) inhibition, confirmation assay; shares compounds with COUP-TFII inh; HEK293 NGFI-A luciferase reporter, luminescence; inhibition, % at 8.5 µM; hit rate 45% among 2,500; AID 687008;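 active = mean inhibition over three repeats above a set limit taken from the earlier primary screen, cut at about 38% in these data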;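 also: 100% = cells given the luciferase reporter alone without the COUP-TF2 vector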
* marks the source's active call; other numbers are inactive results; x = no result given.

SMILES	NCOA1 inh	LRH-1 inv ag	NCOA3 inh	COUP-TFII inh	NCOA2 inhibitor	VP16 Luc counter	NR2F2 inh conf
COc1cccc(CN(C)C(=O)c2cc(COc3c(F)cccc3F)on2)c1	4	-5	7	0	-8	x	x
Cc1ccc[n+](CC(=O)/C=C2\N(C)c3ccccc3C2(C)C)c1	24	38	8	42*	4	4	28
Cc1ccccc1C(=O)N1CCN(c2ccc(NC(=O)CSc3ccc(Cl)cc3)cc2)CC1	25	7	33	54*	38	0	57*
Cc1nn(C)cc1CNC(=O)c1cc2n(n1)C(C(F)(F)F)CC(c1cccs1)N2 (centres undefined)	1	15	13	29	-8	x	x
COc1ccc(-c2cc(C(=O)N=Nc3c(O)[nH]c4ccccc34)[nH]n2)cc1	x	x	x	-29	-10	x	x
c1ccc(-c2ccc(CNc3nc(-c4ccccn4)nnc3-c3ccccc3)cc2)cc1	x	x	x	55*	x	-2	18
COc1ccc2ccccc2c1C=Nn1c(-c2cc(-c3ccccc3)n[nH]2)n[nH]c1=S	x	x	x	-10	-20	x	x
COc1ccc(C(=O)CC(=O)c2ccc(C(C)(C)C)cc2)cc1	-8	-18	-13	18	-13	x	x
O=c1c2ccccc2n(Cc2ccccc2)n1[C@@H](Cc1ccccc1)Cn1cc(C2CCCC2)nn1	x	x	x	-6	17	x	x
CC(C)c1ccc(CN2CCN(C(=O)CSc3nnnn3C3CC3)CC2)cc1	20	27	18	63*	26	1	51*
Cc1ccc(NC(=O)[C@H]2CC(=O)O[C@@H]2c2ccccc2)cc1C	x	x	x	-12	2	x	x
COC(=O)[C@]12C[C@H](CC(=O)NCCCN3CCCC3=O)C(=O)N(Cc3ccco3)C1=C[C@H](C(C)(C)C)O[C@@H]2C	x	x	x	10	14	x	x
Cc1cc(NC(=O)COC(=O)CNS(=O)(=O)c2c(F)cc(F)cc2Br)no1	12	-15	-1	85*	-13	-1	-12
Cc1ccc(CN2CCCCC(NC(=O)c3ccc(COc4ccccc4)cc3)C2=O)cc1 (centres undefined)	x	x	x	51*	18	-10	23
Cc1ccc(-c2cnc(-c3ccncc3)o2)cc1	-71	-78	-72	-49	-18	x	x
CCN1CCN(C(c2cccnc2)c2c(NC(=O)c3ccco3)sc(C)c2C)CC1 (centres undefined)	-1	0	-9	6	-23	x	x
CC(C)(C)OC(=O)CC[C@@H](C(=O)NCCCCCCCCCCC(=O)N1CCN(C(=O)OC(C)(C)C)CC1)n1cc(CCCCCNC(=O)OC(C)(C)C)nn1	-7	7	8	1	-17	x	x
COC(=O)[C@]12CCCCC=C1N(Cc1ccc(OC)cc1)C(=O)[C@@H]2CC(=O)NCCc1ccccc1OC	x	x	x	11	1	x	x
CCc1ccccc1N(C(=O)CNC(=O)c1ccco1)C(C(=O)NC1CCCC1)c1cccnc1 (centres undefined)	-8	0	4	-10	-2	x	x
Cc1ncoc1C(=O)NC1CCCc2c1cnn2-c1ccc(C(C)(C)C)cc1 (centres undefined)	22	36	41	60*	16	7	65*
COc1cc(C(=O)NC2CCCCN(C(C)C)C2=O)cc(OC)c1OC (centres undefined)	x	x	x	8	-10	x	x
CN(CC1CCCO1)S(=O)(=O)c1ccc(C(=O)Nc2nc3cc4c(cc3s2)OCO4)cc1 (centres undefined)	41	-2	37	39*	18	0	78*
Cc1cccc(Cn2c(NCCO)nc3c2c(=O)n(C)c(=O)n3C)c1	14	41	23	52*	32	-7	25
COC(=O)[C@]1(CNC(=O)NCCc2ccc(OC)c(OC)c2)CC(=O)N(C)[C@@H]1c1ccccc1	x	x	x	1	-10	x	x
Cc1cc(C(F)(F)F)c(C#N)c(SCC(=O)Nc2nc3ccccc3s2)n1	20	32	41	56*	10	21*	57*
SMILES	NCOA1 inh	LRH-1 inv ag	NCOA3 inh	COUP-TFII inh	NCOA2 inhibitor	VP16 Luc counter	NR2F2 inh conf
CCOC(=O)[C@]12CCCCC/C=C\1N(CCc1ccc(Cl)cc1)C(=O)[C@H]2CC(=O)NCCc1ccccc1OC	x	x	x	13	12	x	x
Cc1oc(-c2ccc(Cl)cc2)nc1CN1CCCC(C(=O)NCc2ccccn2)C1 (centres undefined)	-5	-4	-5	4	-18	x	x
Cc1nnsc1C(=O)NC1CCCc2c1cnn2-c1ccc(F)cc1F (centres undefined)	14	49	12	64*	4	2	66*
O=C(NCc1cccnc1)c1ccc(-c2ccc(F)c(F)c2)c2ccoc12	11	20	-7	68*	28	3	49*
COc1ccc2c(c1)[nH]c1c(N3CCN(Cc4ccc5c(c4)OCO5)CC3)ncnc12	6	51	24	46*	8	10	65*
[2H]C(CCOS(N)(=O)=O)c1ccc(C(C)(C)C)cc1 (centres undefined)	6	16	8	43*	45	22*	19
O=C(c1ccccc1)c1ccc(OCC(O)CN2CCCCC2)cc1 (centres undefined)	0	4	17	-1	-23	x	x
O=C(CN(CCc1ccccc1)S(=O)(=O)c1cccs1)N1CCOCC1	x	x	x	0	17	x	x
COC[C@H]1CCCN1c1cccc2c1S(=O)(=O)N1CC[C@H](C1)O2	x	x	x	-11	-12	x	x
CCOC(=O)N[C@H](C(=O)N1CCC[C@H]1C(=O)NC1CCCC1)C1CCCCC1	x	x	x	1	-19	x	x
Cc1cccc(-n2ncc3c2CCCC3NC(=O)c2cccs2)c1C (centres undefined)	3	-4	7	44*	5	-2	25
CN[C@H]1C[C@H]2c3[nH]c4c(-c5cccc(C)c5)cccc4c3CCN2C(=O)[C@H]1[C@H](C)O	x	x	x	-10	-18	x	x
CCC(=O)N1CCN(c2ccc(NC(=O)COc3ccccc3Cl)cc2)CC1	4	8	7	50*	30	6	29
O=C1CCCCC1Sc1nnc(-c2ccc3c(c2)OCO3)o1 (centres undefined)	43	9	45	64*	57*	22*	59*
Nn1c(SCC(=O)NC2CCCCC2)nnc1-c1n[nH]c2c1CCC2	x	x	x	4	-5	x	x
O=C(c1ccccc1)C1CCN(C(=O)c2cccs2)CC1	26	11	19	11	27	x	x
CCCCCn1c2c(c(=N)c3ccccc31)CCC2	34	61	50	66*	25	14*	54*
CC(C)(C)c1ccc(NC(=O)c2cc(C3CCCN(S(=O)(=O)c4cccc5cccnc45)C3)on2)cc1 (centres undefined)	5	1	14	-11	-6	x	x
COc1cccc(NC(=O)Nc2nc(-c3ccc(OC)c(OC)c3)cs2)c1	71*	38	72*	73*	75*	72*	100*
CCNS(=O)(=O)c1ccc(CCC(=O)N2CCN(Cc3ccccc3)CC2)cc1	-12	8	13	7	23	x	x
C#CCN1CC(N(C)CCOC(=O)CCCc2ccccc2)CS1(=O)=O (centres undefined)	x	x	x	-6	-25	x	x
CC(C)(C)c1ccc(-c2nnc(SCC(=O)Nc3cccc4ccccc34)n2Cc2ccco2)cc1	x	x	x	38*	-11	4	11
Cc1[nH]c2ccccc2c1/C=N/NC(N)=S	2	-1	2	14	3	x	x
